Tau fibril ThT: qHTS for Inhibitors of Tau Fibril Formation, Thioflavin T Binding. hit rate 2.1% among 270,000. Microtubule-associated protein tau (Homo sapiens), P10636. Potency, µM (highest dose often 57.4 µM), hits mostly inhibitors. recombinant tau K18 P301L, heparin-induced fibrillization, ThT fluorescence; further: nearly all actives have a fitted effect of over 55% in size
Target sequence (P10636 561-689 P618L limits assumed): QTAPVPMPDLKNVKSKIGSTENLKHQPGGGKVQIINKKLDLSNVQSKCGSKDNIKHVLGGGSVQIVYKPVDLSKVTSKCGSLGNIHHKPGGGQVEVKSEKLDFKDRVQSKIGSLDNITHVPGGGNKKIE
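K18 P301L tau (15 uM + 0.24 uM Alexa 594-tagged), heparin 20 uM, NaOAc pH 7, 6 h 37 C; ThT 30 uM, 1 h RT, ex 450/em 510 nm.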
Tau FP inhib: qHTS for Inhibitors of Tau Fibril Formation, Fluorescence Polarization; Potency, µM (top dose mostly 57.7 µM), hits mostly inhibitors; K18 P301L tau heparin fibrillization, Alexa594 FP, 6 h; AID 1468, 2008; Microtubule-associated protein tau (Homo sapiens), P10636; hit rate 0.39% among 280,000; further: nearly all actives have a fitted effect of over 55% in size
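Recombinant K18 P301L […], labeled with Alexa 594 at 0.24 uM over 15 uM unlabeled; heparin inducer 20 uM final; 37 C, 6 hr; FP endpoint.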
Tau fluor counter: Counterscreen qHTS for Inhibitors of Tau Fibril Formation, Fluorescence Polarization. tau K18 P301L Alexa594 fluorescence, heparin fibrillization. Potency, µM (doses to about 57.7 µM). hit rate 0.93% among 280,000. AID 1463, 2008; further: nearly all actives have a fitted effect of over 55% in size
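Human tau K18 P301L (15 uM unlabeled, 0.24 uM Alexa 594-labeled) in 100 mM sodium acetate pH 7 with 20 uM heparin, 6 hr at 37 C. ThT 30 uM added, 1 hr ambient; Alexa 594 FP and total fluorescence read at 555/632 nm.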
VP16 counter: VP16 counterscreen qHTS for inhibitors of ROR gamma transcriptional activity; hit rate 3.5% among 310,000; Drosophila S2 Gal4-VP16 UAS-luciferase, luminescence, 20 h; Potency, µM (titrated, usually from 53.6 µM), usual class: inhibitors;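 further: Gal4-VP16 expression switched on by copper sulfate through the metallothionein promoter; nearly all actives have a fitted effect of over 50% in size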
RORgamma inh: qHTS for inhibitors of ROR gamma transcriptional activity; hit rate 5.4% among 310,000; Potency, µM (top dose mostly 53.6 µM), actives largely listed as inhibitors; Nuclear receptor ROR-gamma (Mus musculus), P51450; Drosophila S2 Gal4-RORgamma UAS-luciferase reporter, 20 h; further: nearly all actives have a fitted effect of over 60% in size
Target sequence (P51450 whole entry, looked up, the tested form may be a part): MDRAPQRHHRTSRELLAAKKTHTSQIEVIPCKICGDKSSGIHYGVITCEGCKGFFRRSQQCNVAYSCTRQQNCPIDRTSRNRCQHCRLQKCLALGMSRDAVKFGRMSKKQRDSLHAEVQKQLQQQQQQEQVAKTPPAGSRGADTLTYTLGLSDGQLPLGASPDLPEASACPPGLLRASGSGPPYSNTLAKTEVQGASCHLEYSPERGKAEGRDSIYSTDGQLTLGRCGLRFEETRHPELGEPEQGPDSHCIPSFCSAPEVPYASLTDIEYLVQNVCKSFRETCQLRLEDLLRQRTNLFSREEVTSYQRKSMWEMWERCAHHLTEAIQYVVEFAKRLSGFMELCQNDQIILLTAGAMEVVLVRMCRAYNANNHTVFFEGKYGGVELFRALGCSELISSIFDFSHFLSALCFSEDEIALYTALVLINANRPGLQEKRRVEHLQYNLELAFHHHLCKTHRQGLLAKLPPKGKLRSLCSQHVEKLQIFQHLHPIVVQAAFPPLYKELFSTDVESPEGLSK
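A Gal4/UAS one-hybrid system in insect cells: metallothionein-promoter Gal4–ROR gamma fusion plus Photinus luciferase reporter. Copper sulfate 700 uM final, 20 hr ambient incubation, luminescent detection after 10 min with reagent.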
Each line names hits and unclear results; the compound was inactive in the other large screens; [ ] = remark or other dose. Only some compounds are listed: those with a hit (about 7.3% of all), similar ones and a draw of the others. The call rests on the fitted dose curve; in most records, active means well fitted curve in the direction sought with a large enough effect; inconclusive means small, poorly fitted or top-dose-only effect, or another doubt; inactive means no such curve, though single readings can be large; an effect the other way counts as inactive or inconclusive.

O=C(O)CC(NS(=O)(=O)c1ccc(Cl)s1)c1ccccc1 (centres undefined)	none (no result: VP16 counter, RORgamma inh)
Cc1ccc(S(=O)(=O)N(C)CC(=O)N2CCCCCC2)cc1	none (no result: Tau fibril ThT, Tau FP inhib, Tau fluor counter)
NNC(=O)c1cccc(COc2ccc3c(c2)CCC3)c1	VP16 counter 5µM, RORgamma inh 3.2µM
O=C(NC(=S)Nc1ccc(N2CCOCC2)c(Cl)c1)C(c1ccccc1)c1ccccc1	Tau fluor counter inconclusive, VP16 counter 5.62µM, RORgamma inh 2.82µM
CCCCNC(=O)/C=C/c1cccs1	Tau FP inhib inconclusive
COc1ccc(NC(=O)c2ccccn2)cc1OC	none
C=CCn1c(Cc2c[nH]c3ccccc23)n[nH]c1=S	none
O=C(N/N=C/c1cn[nH]c1-c1ccc(Cl)cc1)c1ccc([N+](=O)[O-])cc1	Tau fibril ThT inconclusive, Tau fluor counter inconclusive, VP16 counter inconclusive, RORgamma inh 10µM
COCCNC(=O)C1(CC(C)C)C=CCN1C(=O)c1ccccc1 (centres undefined)	none
C/C(=N\NC(=O)c1ccc(Cl)c(Cl)c1)c1ccccn1	VP16 counter 0.0028µM, RORgamma inh 0.089µM (no result: Tau fibril ThT, Tau FP inhib, Tau fluor counter)
CCCCC/C=C\C\C=C/C=C/C=C/[C@@H](SCC(N)C(=O)O)[C@@H](O)CCCC(=O)O (some centres undefined)	none
S=C(Nc1ccccc1)Nc1ccc(OCc2ccc(Cl)cc2Cl)cc1	Tau fibril ThT inconclusive, Tau fluor counter 14µM[quencher], VP16 counter 7.1µM, RORgamma inh 1.4µM
Cn1cc(C(=O)c2ccccc2)cc1-c1nc2ccccc2n1C	none
COc1ccc(-c2nnc(NC(=O)C3CC3)o2)cc1	VP16 counter 10µM, RORgamma inh 5.01µM
N#CC1=C(S)N(c2ccccc2)C(c2cccs2)NC1=O (centres undefined)	Tau fibril ThT inconclusive, Tau FP inhib inconclusive
O=C(N/N=C\c1cn[nH]c1-c1ccccc1)c1ccc([N+](=O)[O-])cc1	Tau fibril ThT inconclusive, RORgamma inh 11µM
CCc1ccc(NC(=O)Cn2c(=O)n(Cc3ccccc3)c(=O)c3oc4ccccc4c32)cc1	Tau fibril ThT inconclusive, Tau FP inhib inconclusive (no result: VP16 counter, RORgamma inh)
CC(=O)N/N=C(\C)c1ccc2c(c1)OCCO2	none
Cc1ccc(CNc2ccc3c(c2)ncn3C(C)(C)C)cc1	Tau fibril ThT inconclusive, VP16 counter inconclusive, RORgamma inh 1.4µM
O=C(Nc1cccc(O)c1)c1ccccc1	none
O=C(/C=C/c1ccco1)Nc1ccccc1N1CCOCC1	VP16 counter inconclusive
CC1CN(C(=S)SCC(=O)c2ccc(Cl)cc2)CC(C)O1 (centres undefined)	VP16 counter inconclusive
O=C(NC(=S)Nc1ccc(S(=O)(=O)N2CCCCC2)cc1)c1cccs1	Tau FP inhib inconclusive, VP16 counter inconclusive, RORgamma inh 4.47µM
CCN(CC)C(=S)NC(=O)c1ccc(F)cc1	VP16 counter 2.8µM, RORgamma inh 0.79µM
CC(C)NC(=S)N=Nc1c(O)[nH]c2ccc(C(C)C)cc12	Tau fibril ThT inconclusive, VP16 counter 4.5µM, RORgamma inh 5µM
Cc1ccc(S(=O)(=O)ON2C(=O)c3cccc4cccc(c34)C2=O)cc1	RORgamma inh inconclusive
COc1ccc(OC)c(CNC(=O)Cn2ncc3c([nH]c4ccc(C)cc43)c2=O)c1	Tau FP inhib inconclusive (no result: VP16 counter, RORgamma inh)
Cc1cc(N2CCCCC2)nc(NCc2ccccc2)n1	VP16 counter inconclusive, RORgamma inh 20µM
O=C(Nc1nccs1)c1sc2ccccc2c1Cl	Tau fibril ThT inconclusive, VP16 counter 5.01µM, RORgamma inh 2.24µM
CCOc1ccc(/C=C/c2nc(C#N)c(N3CCN(c4ccccc4)CC3)o2)cc1	Tau fibril ThT inconclusive (no result: VP16 counter, RORgamma inh)
S=c1[nH]nc(-c2cc(-c3ccco3)[nH]n2)n1-c1ccccc1Cl	Tau fibril ThT 20µM, Tau FP inhib inconclusive, Tau fluor counter inconclusive
CCOC(=O)c1ccc(NC(=O)c2oc3c(c2C)-c2nn(Cc4ccccc4Cl)cc2CC3)cc1	none (no result: VP16 counter, RORgamma inh)
CCOC(=O)C1=C(C)n2c(s/c(=C/c3cccc([N+](=O)[O-])c3)c2=O)=NC1c1ccc(O)c(OC)c1 (centres undefined)	Tau fibril ThT 14µM, Tau fluor counter inconclusive
Cc1cc(Nc2cccc(Cl)c2)nc(NCc2ccccc2)n1	Tau fibril ThT inconclusive, Tau FP inhib inconclusive, Tau fluor counter inconclusive, VP16 counter 16µM, RORgamma inh inconclusive
CN1C(=O)/C(=C/c2ccccc2OCc2cccc(F)c2)NC1=S	Tau FP inhib inconclusive, VP16 counter 3.2µM, RORgamma inh 4µM
CC1=NN(C(=O)c2ccccc2F)C(O)(c2ccc(Cl)cc2)C1 (centres undefined)	VP16 counter 6.31µM, RORgamma inh 5.62µM (no result: Tau fibril ThT, Tau FP inhib, Tau fluor counter)
CC1CCc2cc(F)ccc2N1S(=O)(=O)c1ccc(Cl)nc1 (centres undefined)	RORgamma inh inconclusive
COc1cc(NC(C)CCCN)c2ncccc2c1 (centres undefined)	none
CC(C)CC(=O)/C(=C\c1ccc(Cl)cc1Cl)n1cncn1	Tau fibril ThT inconclusive, VP16 counter 5µM, RORgamma inh 4.5µM
Cc1nc([N+](=O)[O-])c(Sc2nc3ccccc3n2C)n1Cc1ccccc1	Tau fibril ThT inconclusive, VP16 counter inconclusive, RORgamma inh inconclusive
O=C(O)COc1ccccc1C(Nc1ccccn1)c1cc(Cl)c2cccnc2c1O (centres undefined)	Tau fibril ThT 13µM, Tau FP inhib inconclusive, RORgamma inh inconclusive
Cc1cc(=S)[nH]c2c(C)cccc12	VP16 counter inconclusive, RORgamma inh 11.2µM
COc1cc2nc(CN(CCC(C)C)Cc3nc4cc(OC)c(OC)cc4c(=O)[nH]3)[nH]c(=O)c2cc1OC	VP16 counter 6.3µM, RORgamma inh 0.79µM
CCc1nnc(NC(=O)c2ccc(S(=O)(=O)N(CC)CC)cc2)s1	VP16 counter inconclusive
N#CC1=C(S)N(c2ccccc2)C(c2ccc(-c3cc(Cl)ccc3Cl)o2)NC1=O (centres undefined)	Tau fibril ThT inconclusive, Tau FP inhib inconclusive, VP16 counter inconclusive, RORgamma inh 13µM
CC(=O)OC[C@@]1(O)C[C@@]23CC[C@@H]4c5ccoc5CC[C@@]4(C)[C@@H]2CCC1C3	RORgamma inh inconclusive
CCN(CC)C(=S)NC(=O)c1cccnc1	VP16 counter 5.6µM, RORgamma inh 2.5µM
CCc1ccc(C2C(C(=O)Nc3ccccc3C)=C(C)Nc3nc(SCc4cccc(OC)c4)nn32)cc1 (centres undefined)	Tau FP inhib inconclusive (no result: VP16 counter, RORgamma inh)
CCOC(=O)C1=C(C)NC2=C(C(=O)c3ccccc32)C1c1cccc2ccccc12 (centres undefined)	Tau fibril ThT inconclusive, Tau fluor counter 14µM[quencher]
O=C(c1ccco1)c1coc2c1cc(O)c1ccccc12	Tau fibril ThT 3.55µM, Tau fluor counter inconclusive

Screening results deposited in PubChem BioAssay by National Center for Advancing Translational Sciences (NCATS).
